From PubChem BioAssay (NCI)
About 79,000 compounds went through this panel and 15% of them were active in at least one assay; those are over-represented in the sample as a whole. The source made the active and inactive calls. Rule as the data show it: active = growth inhibition above about 70%; inactive = the rest.

Assays:
[1] = NCI Yeast Anticancer Drug Screen. Data for the rad52 strain (AID 147);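 also: 0% = growth of vehicle-treated control cultures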; conditions: S. cerevisiae rad52 mutant growth inhibition, active compounds read high
In short: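 Measured: yeast growth inhibition. System: strain with a defined DNA damage repair alteration. Reference: vehicle-treated control cultures.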

[2] = NCI Yeast Anticancer Drug Screen. Data for the wt1 strain (AID 149);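 also: 0% = growth of vehicle-treated wt1 cultures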; conditions: S. cerevisiae wt1 strain (SPY 50644) growth inhibition, active compounds read high
In short: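 Growth inhibition read against vehicle controls after compound exposure of the wt1 yeast strain.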

[3] = NCI Yeast Anticancer Drug Screen. Data for the rad50EPP+ strain (AID 151);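 also: 0% = growth of vehicle-treated control cultures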; conditions: S. cerevisiae rad50 mutant strain, active compounds read high
In short: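 One strain with a rad50 alteration (rad50EPP+) was compound-treated, its growth then compared to that of vehicle controls.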

[4] = NCI Yeast Anticancer Drug Screen. Data for the rad50 strain (AID 155);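 also: 0% = growth of vehicle-only cultures of the same strain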; conditions: S. cerevisiae rad50 strain growth inhibition, active compounds read high
In short: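 Readout: growth inhibition relative to vehicle-treated cultures. Compound exposure was carried out in a genetically defined yeast strain deficient in DNA damage repair.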

[5] = NCI Yeast Anticancer Drug Screen. Data for the mec2-1 strain (AID 157); conditions: S. cerevisiae mec2-1 strain, active compounds read high
In short: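 Test agents were screened against the mec2-1 yeast strain, with defined DNA repair or cell cycle alteration. Growth was scored as inhibition against vehicle-only controls.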

[6] = NCI Yeast Anticancer Drug Screen. Data for the rad14 strain (AID 159);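 also: 0% = growth of vehicle-treated control cultures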; conditions: S. cerevisiae rad14 strain growth inhibition, active compounds read high
In short: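 Growth inhibition vs vehicle controls; genetically altered yeast strain (DNA damage repair defect) treated with test compounds.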

[7] = NCI Yeast Anticancer Drug Screen. Data for the sgs1 mgt1 strain (AID 161);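 also: 0% = growth of cultures given vehicle only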; conditions: S. cerevisiae sgs1 mgt1 strain, active compounds read high
In short: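 Inhibition of yeast growth, normalised to vehicle-treated controls, is reported for a strain bearing genetic alterations in DNA damage repair.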

[8] = NCI Yeast Anticancer Drug Screen. Data for the CLN2oe strain (AID 163);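 also: 0% = growth of vehicle-only control cultures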; conditions: S. cerevisiae CLN2oe strain, active compounds read high
In short: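 Here, growth inhibition in a cell-cycle-altered yeast strain after compound exposure was quantified against vehicle control growth.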

[9] = NCI Yeast Anticancer Drug Screen. Data for the cln2 rad14 strain (AID 165);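 also: 0% = growth equal to vehicle treated cultures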; conditions: S. cerevisiae cln2 rad14 strain, active compounds read high
In short: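 Growth of compound-exposed yeast (cln2 rad14 genotype) measured and expressed as inhibition relative to vehicle.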

[10] = NCI Yeast Anticancer Drug Screen. Data for the bub3 strain (AID 167); conditions: S. cerevisiae bub3 mutant strain, active compounds read high
In short: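 Readout: yeast growth inhibition, expressed relative to vehicle-only wells. The test organism is a mutant strain from a panel with lesions in DNA repair or checkpoint genes.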

[11] = NCI Yeast Anticancer Drug Screen. Data for the wt2 strain (AID 169);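 also: 0% = growth of vehicle-treated yeast cultures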; conditions: S. cerevisiae wt2 strain growth inhibition, active compounds read high
In short: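 Genetically defined yeast strains from a DNA-repair/cell-cycle panel were used. Compound-exposed yeast growth was measured, and the inhibition was calculated relative to vehicle treatment.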

[12] = NCI Yeast Anticancer Drug Screen. Data for the mlh1 strain (AID 171);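 also: 0% = growth of vehicle-treated control cultures of the same strain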; conditions: S. cerevisiae mlh1 strain growth inhibition, active compounds read high
In short: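 Here the genetically defined yeast mutant is grown with each compound, and the extent to which its growth falls below that of vehicle-exposed cells is reported.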

[13] = NCI Yeast Anticancer Drug Screen. Data for the sgs1 strain (AID 173);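 also: 0% = growth of vehicle-only control cultures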; conditions: S. cerevisiae sgs1 mutant, active compounds read high
In short: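 Relative growth inhibition, referenced to vehicle, was determined in a yeast strain with a defined alteration affecting DNA damage repair or cell cycle control after compound exposure.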

[14] = NCI Yeast Anticancer Drug Screen. Data for the mlh1 rad18 strain (AID 175); conditions: S. cerevisiae mlh1 rad18 strain growth inhibition, active compounds read high
In short: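 In this whole-cell yeast screen, a strain with altered DNA damage repair is challenged with compound, and its growth is measured against matched vehicle-treated controls.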

[15] = NCI Yeast Anticancer Drug Screen. Data for the rad18 strain (AID 177); conditions: S. cerevisiae rad18 mutant growth inhibition, active compounds read high
In short: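 Screen uses a yeast strain with a defined lesion in DNA damage repair; compound effect is read as loss of growth compared to untreated vehicle cultures.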

[16] = at 5.0 µM (retest, dose inferred, filed as 0.5)
[17] = at 50.0 µM (retest, dose inferred, filed as 5.0)

Measured: growth inhibition

CCOC(=O)C1=C(C)NC(C)=C(C(=O)OCC)C1c1ccc(Cl)cc1
inactive: [1]; at 1.2 µM -13% | [1]; at 3.7 µM 6% | [2]; at 1.2 µM -23% | [2]; at 3.7 µM -10% | [2]; at 11.0 µM 33% | [2]; at 33.0 µM 60% | [3]; at 1.2 µM 6% | [3]; at 3.7 µM 4% | [3]; at 11.0 µM 16% | [3]; at 33.0 µM 0% | [3]; at 100.0 µM -8% | [4]; at 1.2 µM 14% | [4]; at 3.7 µM 35% | [5]; at 1.2 µM -9% | [5]; at 3.7 µM -5% | [6]; at 1.2 µM -14% | [6]; at 3.7 µM -6% | [7]; [16] -1% | [8]; at 1.2 µM -4% | [8]; at 3.7 µM -10% | [8]; at 11.0 µM 49% | [9]; [16] 27% | [10]; at 1.2 µM 20% | [10]; at 3.7 µM 44% | [10]; [16] 47% | [11]; at 1.2 µM -3% | [11]; at 3.7 µM -10% | [12]; at 1.2 µM -27% | [12]; at 3.7 µM -9% | [12]; at 11.0 µM 44% | [13]; at 1.2 µM 13% | [13]; at 3.7 µM 19% | [15]; at 1.2 µM 4% | [15]; at 3.7 µM 14%
active: [1]; at 11.0 µM 92% | [1]; at 33.0 µM 78% | [1]; at 100.0 µM 92% | [2]; at 100.0 µM 94% | [4]; [16] 98% | [4]; at 11.0 µM 93% | [4]; at 33.0 µM 88% | [4]; [17] 100% | [4]; at 50.0 µM 90.2% | [4]; at 100.0 µM 89% | [5]; [16] 99% | [5]; at 11.0 µM 70% | [5]; at 33.0 µM 70% | [5]; [17] 99% | [5]; at 50.0 µM 91.5% | [5]; at 100.0 µM 92% | [6]; at 11.0 µM 85% | [6]; at 33.0 µM 82% | [6]; at 100.0 µM 93% | [7]; [17] 98% | [8]; at 33.0 µM 83% | [8]; at 100.0 µM 88% | [9]; [17] 98% | [10]; at 11.0 µM 85% | [10]; at 33.0 µM 81% | [10]; [17] 98% | [10]; at 100.0 µM 93% | [11]; at 11.0 µM 74% | [11]; at 33.0 µM 85% | [11]; at 100.0 µM 96% | [12]; at 33.0 µM 84% | [12]; at 100.0 µM 92% | [13]; at 11.0 µM 73% | [13]; at 33.0 µM 89% | [13]; at 100.0 µM 95% | [14]; [16] 100% | [14]; [17] 100% | [14]; at 50.0 µM 90.2% | [15]; at 11.0 µM 93% | [15]; at 33.0 µM 89% | [15]; at 100.0 µM 92%

CN1CCN(c2ccc3nc(-c4ccc5nc(-c6ccc(O)cc6)[nH]c5c4)[nH]c3c2)CC1
inactive: [1]; at 1.2 µM 8% | [1]; at 3.7 µM -1% | [1]; at 33.0 µM 38% | [2]; at 1.2 µM 3% | [2]; at 3.7 µM 5% | [3]; at 1.2 µM -7% | [3]; at 3.7 µM -12% | [4]; at 1.2 µM 6% | [4]; at 3.7 µM 13% | [5]; at 1.2 µM -4% | [5]; at 3.7 µM -17% | [5]; [16] 63% | [7]; [16] 43% | [8]; at 1.2 µM 9% | [8]; at 3.7 µM 6% | [9]; [16] 45% | [10]; at 1.2 µM -10% | [10]; at 3.7 µM -1% | [11]; at 1.2 µM -17% | [11]; at 3.7 µM -27% | [12]; at 1.2 µM -10% | [12]; at 3.7 µM -15% | [13]; at 1.2 µM -5% | [13]; at 3.7 µM 2% | [15]; at 1.2 µM -12% | [15]; at 3.7 µM -29%
active: [1]; at 11.0 µM 98% | [1]; at 100.0 µM 98% | [2]; at 11.0 µM 98% | [2]; at 33.0 µM 98% | [2]; at 100.0 µM 97% | [3]; at 11.0 µM 83% | [3]; at 33.0 µM 97% | [3]; at 100.0 µM 97% | [4]; [16] 88% | [4]; at 11.0 µM 98% | [4]; at 33.0 µM 98% | [4]; [17] 99% | [4]; at 50.0 µM 99% | [4]; at 100.0 µM 98% | [5]; at 11.0 µM 97% | [5]; at 33.0 µM 97% | [5]; [17] 99% | [5]; at 50.0 µM 99% | [5]; at 100.0 µM 97% | [7]; [17] 99% | [7]; at 50.0 µM 99.2% | [8]; at 11.0 µM 97% | [8]; at 33.0 µM 98% | [8]; at 100.0 µM 98% | [9]; [17] 99% | [9]; at 50.0 µM 97.8% | [10]; [16] 84% | [10]; at 11.0 µM 97% | [10]; at 33.0 µM 98% | [10]; [17] 99% | [10]; at 50.0 µM 99.2% | [10]; at 100.0 µM 97% | [11]; at 11.0 µM 97% | [11]; at 33.0 µM 98% | [11]; at 100.0 µM 98% | [12]; at 11.0 µM 98% | [12]; at 33.0 µM 97% | [12]; at 100.0 µM 97% | [13]; at 11.0 µM 98% | [13]; at 33.0 µM 98% | [13]; at 100.0 µM 97% | [14]; [16] 71% | [14]; [17] 99% | [14]; at 50.0 µM 99.2% | [15]; at 11.0 µM 97% | [15]; at 33.0 µM 97% | [15]; at 100.0 µM 97%

COc1ccc(CCN2C(=O)C=CC2=O)cc1OC
active: [1]; at 11.0 µM 79% | [1]; at 33.0 µM 99% | [1]; at 100.0 µM 99% | [2]; at 33.0 µM 99% | [2]; at 100.0 µM 99% | [3]; at 11.0 µM 82% | [3]; at 33.0 µM 96% | [3]; at 100.0 µM 98% | [4]; at 33.0 µM 98% | [4]; at 50.0 µM 83.2% | [4]; at 100.0 µM 98% | [5]; at 11.0 µM 79% | [5]; at 33.0 µM 100% | [5]; at 50.0 µM 92.3% | [5]; at 100.0 µM 100% | [7]; [16] 74% | [7]; [17] 98% | [8]; at 11.0 µM 81% | [8]; at 33.0 µM 99% | [8]; at 100.0 µM 99% | [9]; [16] 78% | [9]; [17] 99% | [10]; [16] 97% | [10]; at 11.0 µM 88% | [10]; at 33.0 µM 99% | [10]; [17] 97% | [10]; at 100.0 µM 99% | [11]; at 33.0 µM 99% | [11]; at 100.0 µM 99% | [12]; at 33.0 µM 99% | [12]; at 100.0 µM 98% | [13]; at 33.0 µM 98% | [13]; at 100.0 µM 98% | [14]; at 50.0 µM 84.4% | [15]; at 33.0 µM 98% | [15]; at 100.0 µM 98%
inactive: [1]; at 1.2 µM 13% | [1]; at 3.7 µM 37% | [2]; at 1.2 µM -1% | [2]; at 3.7 µM 7% | [2]; at 11.0 µM 62% | [3]; at 1.2 µM 7% | [3]; at 3.7 µM 50% | [4]; at 1.2 µM 4% | [4]; at 3.7 µM 18% | [4]; [16] 27% | [4]; at 11.0 µM 67% | [4]; [17] 51% | [5]; at 1.2 µM 5% | [5]; at 3.7 µM 38% | [5]; [16] 43% | [5]; [17] 42% | [8]; at 1.2 µM 17% | [8]; at 3.7 µM 33% | [10]; at 1.2 µM 15% | [10]; at 3.7 µM 43% | [11]; at 1.2 µM -21% | [11]; at 3.7 µM 5% | [11]; at 11.0 µM 48% | [12]; at 1.2 µM -19% | [12]; at 3.7 µM 4% | [12]; at 11.0 µM 53% | [13]; at 1.2 µM 1% | [13]; at 3.7 µM 5% | [13]; at 11.0 µM 38% | [14]; [16] 23% | [14]; [17] 44% | [15]; at 1.2 µM -2% | [15]; at 3.7 µM 15% | [15]; at 11.0 µM 64%
